Results on nine compounds are retold here after ChEMBL document CHEMBL3988442, “University of Dundee, Small-Polar-MMV Screening Library” (2021).

What all share (parameters): scale not given: direction of the effect not stated beside the values
The target of assay [1] is Protein translocase subunit SecA (Escherichia coli (strain K12)) (UniProt P10408). Kind of assay: Assay to Identify E. coli SecA ATPase Inhibitors. It counts as functional. Conditions: 30 µM.
The target of assay [2] is T1, Ubiquitin-activating enzyme e1, putative (Leishmania donovani (strain BPK282A1)) (UniProt E9BSI1).
T1 sequence (whole entry): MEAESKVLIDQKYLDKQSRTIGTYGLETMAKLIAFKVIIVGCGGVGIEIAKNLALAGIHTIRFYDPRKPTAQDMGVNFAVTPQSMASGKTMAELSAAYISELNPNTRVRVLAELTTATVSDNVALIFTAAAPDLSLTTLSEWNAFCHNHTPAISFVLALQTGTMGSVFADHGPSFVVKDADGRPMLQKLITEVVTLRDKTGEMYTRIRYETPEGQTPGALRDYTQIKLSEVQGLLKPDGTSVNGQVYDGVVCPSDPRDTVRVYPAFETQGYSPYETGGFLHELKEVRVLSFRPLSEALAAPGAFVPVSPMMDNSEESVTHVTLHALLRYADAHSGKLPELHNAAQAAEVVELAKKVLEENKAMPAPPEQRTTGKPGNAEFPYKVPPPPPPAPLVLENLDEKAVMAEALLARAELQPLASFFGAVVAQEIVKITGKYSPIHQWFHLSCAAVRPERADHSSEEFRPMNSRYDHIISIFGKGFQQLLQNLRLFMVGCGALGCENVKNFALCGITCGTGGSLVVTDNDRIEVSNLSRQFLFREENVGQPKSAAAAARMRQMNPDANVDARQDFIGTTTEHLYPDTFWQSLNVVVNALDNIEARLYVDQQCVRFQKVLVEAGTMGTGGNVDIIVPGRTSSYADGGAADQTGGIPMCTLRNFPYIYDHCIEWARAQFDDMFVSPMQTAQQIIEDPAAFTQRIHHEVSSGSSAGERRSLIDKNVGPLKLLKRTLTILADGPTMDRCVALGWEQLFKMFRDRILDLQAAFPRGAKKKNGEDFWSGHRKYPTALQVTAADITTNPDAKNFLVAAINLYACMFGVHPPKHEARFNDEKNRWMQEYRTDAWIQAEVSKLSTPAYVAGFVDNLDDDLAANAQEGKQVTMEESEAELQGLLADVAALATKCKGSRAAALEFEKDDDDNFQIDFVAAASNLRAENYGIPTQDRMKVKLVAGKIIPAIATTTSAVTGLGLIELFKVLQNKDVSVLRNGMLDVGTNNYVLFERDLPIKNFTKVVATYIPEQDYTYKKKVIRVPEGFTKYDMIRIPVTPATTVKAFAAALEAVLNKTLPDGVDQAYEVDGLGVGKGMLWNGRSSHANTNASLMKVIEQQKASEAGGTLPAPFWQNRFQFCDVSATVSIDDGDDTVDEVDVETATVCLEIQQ
Briefly: Leishmania donovani Ubiquitin Activating Enzyme (LdE1). It counts as functional. Conditions: 30 µM.

Assay [3] has as its target AMP-activated protein kinase, AMPK (Homo sapiens) (UniProt P54646+O43741+P54619+Q9UGJ0+Q9Y478+Q13131+Q9UGI9). Kind of assay: AMP-dependent Kinase enzyme assay. An in vitro enzyme assay that detects ADP turnover that is directly proportional to AMPK activity. This uses naive AMPK that is activated during the assay with MK-8722. It counts as functional. Conditions: 30 µM.

Assay [4] addresses Sialic acid-binding Ig-like lectin 9 (Homo sapiens) (UniProt Q9Y336). Kind of assay: Hs-Siglec9 ALPHAscreen SOP 20170721. As to conditions: 10 µM.
The next assay relates to Trypanosoma cruzi. Briefly: Trypanosoma cruzi phosphomannomutase and mannose-1-phosphate guanylyltransferase assay. It counts as functional. As to conditions: 10 µM.
For assay [5], the target named is T2, Arginase-2, mitochondrial (Homo sapiens) (UniProt P78540).
T2 sequence (whole entry): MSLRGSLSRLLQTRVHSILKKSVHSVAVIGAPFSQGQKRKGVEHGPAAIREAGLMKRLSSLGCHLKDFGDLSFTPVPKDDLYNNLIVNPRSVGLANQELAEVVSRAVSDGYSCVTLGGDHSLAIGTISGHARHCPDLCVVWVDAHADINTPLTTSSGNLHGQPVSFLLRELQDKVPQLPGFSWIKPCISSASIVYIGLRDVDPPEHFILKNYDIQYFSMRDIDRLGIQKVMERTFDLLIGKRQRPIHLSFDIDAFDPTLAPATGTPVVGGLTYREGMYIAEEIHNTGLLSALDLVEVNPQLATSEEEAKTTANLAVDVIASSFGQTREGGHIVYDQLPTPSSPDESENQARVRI
Briefly: in vitro enzyme assay to detect the production of urea directly proportional to the activity of Arginase II. Note: in the data most compounds retested in dose-response had high values. As to conditions: 33.3 µM. It counts as functional.

Assay [6] deals with T3, Proteasome subunit beta (Trypanosoma cruzi) (UniProt O96673).
T3 sequence (whole entry): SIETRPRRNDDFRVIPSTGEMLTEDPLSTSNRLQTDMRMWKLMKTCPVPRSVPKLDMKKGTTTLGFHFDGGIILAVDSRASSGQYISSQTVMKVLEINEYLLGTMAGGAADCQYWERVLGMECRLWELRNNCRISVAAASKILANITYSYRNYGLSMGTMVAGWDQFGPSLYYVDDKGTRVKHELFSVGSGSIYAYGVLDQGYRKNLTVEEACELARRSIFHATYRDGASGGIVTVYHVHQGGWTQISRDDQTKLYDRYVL
Kind of assay: Trypanosoma cruzi proteasome chymotrypsin-like activity (TcProtChymo) assay. Note: in the data most compounds retested in dose-response had high values. It counts as functional. Conditions: 9.37 µM.

The next assay is filed under the species Homo sapiens. Kind of assay: To identify inhibition of the IFN signalling (Jak-Stat) pathway via expression of an eGFP reporter gene under the control of an IFN-stimulated response element (ISRE) containing MxA promoter. It counts as functional. Conditions: 30 µM. (A reporter such as luciferase makes a cellular process visible.)
For assay [7], the target named is T4, Tyrosyl-tRNA synthetase, putative (Trypanosoma cruzi (strain CL Brener)) (UniProt Q4DSP6).
T4 sequence (whole entry): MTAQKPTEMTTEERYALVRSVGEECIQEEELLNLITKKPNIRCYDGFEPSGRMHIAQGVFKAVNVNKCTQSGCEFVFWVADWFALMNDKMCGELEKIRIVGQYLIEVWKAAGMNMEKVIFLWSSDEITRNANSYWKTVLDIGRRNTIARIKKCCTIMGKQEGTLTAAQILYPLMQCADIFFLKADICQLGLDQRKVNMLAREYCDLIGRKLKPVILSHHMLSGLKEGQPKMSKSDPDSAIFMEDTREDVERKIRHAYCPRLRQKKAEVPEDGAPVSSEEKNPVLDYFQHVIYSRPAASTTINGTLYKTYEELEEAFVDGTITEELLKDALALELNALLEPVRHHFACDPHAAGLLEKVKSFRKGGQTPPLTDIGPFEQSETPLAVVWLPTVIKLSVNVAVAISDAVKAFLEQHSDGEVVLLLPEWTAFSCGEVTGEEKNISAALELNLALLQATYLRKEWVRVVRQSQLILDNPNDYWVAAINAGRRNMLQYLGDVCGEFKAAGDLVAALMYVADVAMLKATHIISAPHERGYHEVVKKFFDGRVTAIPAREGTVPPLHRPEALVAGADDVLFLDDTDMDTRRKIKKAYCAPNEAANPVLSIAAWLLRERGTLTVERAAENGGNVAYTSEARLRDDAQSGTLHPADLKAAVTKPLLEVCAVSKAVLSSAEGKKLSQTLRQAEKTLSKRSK
Kind of assay: Trypanosoma cruzi tyrosyl tRNA synthetase (TcYRS) _High Tyrosine SOP. Note: in the data most compounds retested in dose-response had high values. It counts as functional. As to conditions: 30 µM.

For assay [8], the target named is T4, Tyrosyl-tRNA synthetase, putative (Trypanosoma cruzi (strain CL Brener)). Kind of assay: Trypanosoma cruzi tyrosyl tRNA synthetase (TcYRS) SOP. It counts as functional. Conditions: 30 µM.
Assay [9] addresses Chromo domain-containing protein 1 (Saccharomyces cerevisiae (strain ATCC 204508 / S288c) (Baker's yeast)) (UniProt P32657). Briefly: ScCHD-1 Enzyme Inhibition Assay. Note: in the data most compounds retested in dose-response had high values. It counts as functional. As to conditions: 30 µM.

Each structure is given as a SMILES string. For part of these data: Results with a measured potency or affinity are listed apart.

Chain of Protein translocase subunit SecA (Escherichia coli (strain K12)) (P10408 whole entry): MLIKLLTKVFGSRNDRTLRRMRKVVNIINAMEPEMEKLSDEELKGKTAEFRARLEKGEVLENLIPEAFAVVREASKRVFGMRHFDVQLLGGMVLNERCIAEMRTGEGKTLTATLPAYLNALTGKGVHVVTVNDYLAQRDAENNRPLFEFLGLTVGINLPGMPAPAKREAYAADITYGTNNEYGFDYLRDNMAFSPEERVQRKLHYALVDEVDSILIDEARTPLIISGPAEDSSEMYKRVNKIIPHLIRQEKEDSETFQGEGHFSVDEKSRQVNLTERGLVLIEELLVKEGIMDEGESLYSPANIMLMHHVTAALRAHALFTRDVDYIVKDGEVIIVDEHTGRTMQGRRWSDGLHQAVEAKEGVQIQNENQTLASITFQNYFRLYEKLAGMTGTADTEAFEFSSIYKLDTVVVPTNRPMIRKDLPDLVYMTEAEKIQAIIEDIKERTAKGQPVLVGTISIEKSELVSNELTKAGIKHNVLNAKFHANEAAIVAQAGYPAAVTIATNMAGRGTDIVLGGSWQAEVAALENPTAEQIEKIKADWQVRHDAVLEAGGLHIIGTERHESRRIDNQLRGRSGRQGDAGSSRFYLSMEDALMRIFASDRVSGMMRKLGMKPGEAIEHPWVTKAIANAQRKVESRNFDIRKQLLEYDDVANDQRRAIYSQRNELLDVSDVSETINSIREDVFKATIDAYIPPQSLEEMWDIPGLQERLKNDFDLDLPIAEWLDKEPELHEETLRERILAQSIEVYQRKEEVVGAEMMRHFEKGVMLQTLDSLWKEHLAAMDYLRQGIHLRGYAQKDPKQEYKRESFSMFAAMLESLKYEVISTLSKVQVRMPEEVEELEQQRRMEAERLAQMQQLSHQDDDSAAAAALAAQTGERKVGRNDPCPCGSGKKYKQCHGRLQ
Chain of Sialic acid-binding Ig-like lectin 9 (Homo sapiens) (Q9Y336 whole entry): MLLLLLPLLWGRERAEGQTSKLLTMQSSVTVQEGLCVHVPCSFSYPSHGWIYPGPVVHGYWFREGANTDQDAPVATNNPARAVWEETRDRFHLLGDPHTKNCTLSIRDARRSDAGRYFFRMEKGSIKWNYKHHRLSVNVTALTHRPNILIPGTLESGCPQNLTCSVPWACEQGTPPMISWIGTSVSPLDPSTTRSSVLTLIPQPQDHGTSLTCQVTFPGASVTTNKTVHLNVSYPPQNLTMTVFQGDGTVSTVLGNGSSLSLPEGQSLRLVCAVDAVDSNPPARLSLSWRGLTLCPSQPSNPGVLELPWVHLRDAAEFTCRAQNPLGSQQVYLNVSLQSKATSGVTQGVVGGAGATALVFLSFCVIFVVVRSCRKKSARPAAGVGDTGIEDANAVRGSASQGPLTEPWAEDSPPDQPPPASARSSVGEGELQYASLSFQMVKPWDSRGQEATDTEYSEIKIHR
Chain of Chromo domain-containing protein 1 (Saccharomyces cerevisiae (strain ATCC 204508 / S288c) (Baker's yeast)) (P32657 whole entry, the tested form may be a part): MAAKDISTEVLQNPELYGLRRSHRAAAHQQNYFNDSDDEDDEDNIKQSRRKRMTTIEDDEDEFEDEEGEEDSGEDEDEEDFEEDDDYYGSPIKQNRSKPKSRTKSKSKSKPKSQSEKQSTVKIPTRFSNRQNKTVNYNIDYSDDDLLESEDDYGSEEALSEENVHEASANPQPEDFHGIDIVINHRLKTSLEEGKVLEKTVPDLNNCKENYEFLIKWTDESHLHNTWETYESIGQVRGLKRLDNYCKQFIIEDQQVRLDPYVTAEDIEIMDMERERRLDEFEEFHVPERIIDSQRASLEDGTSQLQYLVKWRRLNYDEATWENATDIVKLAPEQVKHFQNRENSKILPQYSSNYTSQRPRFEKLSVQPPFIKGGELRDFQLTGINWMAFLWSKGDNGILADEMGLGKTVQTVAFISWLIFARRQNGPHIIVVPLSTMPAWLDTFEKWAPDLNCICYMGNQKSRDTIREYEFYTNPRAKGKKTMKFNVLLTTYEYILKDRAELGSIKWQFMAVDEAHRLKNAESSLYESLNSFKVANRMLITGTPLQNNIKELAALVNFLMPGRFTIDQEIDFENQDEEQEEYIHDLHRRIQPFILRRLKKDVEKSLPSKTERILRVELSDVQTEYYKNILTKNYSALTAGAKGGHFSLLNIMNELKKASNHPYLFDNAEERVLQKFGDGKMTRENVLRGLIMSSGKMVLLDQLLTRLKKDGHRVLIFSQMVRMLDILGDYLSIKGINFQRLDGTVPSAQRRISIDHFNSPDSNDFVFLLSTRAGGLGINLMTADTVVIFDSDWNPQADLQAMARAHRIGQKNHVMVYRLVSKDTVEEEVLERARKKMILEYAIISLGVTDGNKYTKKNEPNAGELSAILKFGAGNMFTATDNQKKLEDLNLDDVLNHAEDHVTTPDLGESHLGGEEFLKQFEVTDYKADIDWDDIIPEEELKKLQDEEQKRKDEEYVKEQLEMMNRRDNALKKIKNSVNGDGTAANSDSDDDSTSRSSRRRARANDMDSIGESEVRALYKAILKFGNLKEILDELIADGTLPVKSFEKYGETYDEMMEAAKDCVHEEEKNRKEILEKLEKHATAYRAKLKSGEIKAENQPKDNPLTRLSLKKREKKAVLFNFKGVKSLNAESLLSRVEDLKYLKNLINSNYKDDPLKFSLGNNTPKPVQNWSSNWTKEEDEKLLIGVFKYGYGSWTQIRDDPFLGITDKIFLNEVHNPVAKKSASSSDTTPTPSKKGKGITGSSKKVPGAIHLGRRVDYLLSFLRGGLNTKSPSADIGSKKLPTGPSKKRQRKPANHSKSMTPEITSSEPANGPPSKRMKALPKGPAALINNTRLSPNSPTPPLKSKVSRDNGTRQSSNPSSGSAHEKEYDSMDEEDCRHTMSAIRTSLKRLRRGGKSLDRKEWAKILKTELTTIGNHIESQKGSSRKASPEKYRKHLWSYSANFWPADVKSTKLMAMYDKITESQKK

For `COCC1c2c(cnn2CC2CCOCC2)CCN1Cc1ccoc1` (centres undefined), the Percent Effect was -3.48% in assay [1]; 8.11% in assay [2]; 4.63% in [3]; 0.649% in assay [4]; 1.76% in the assay with Trypanosoma cruzi; 4.17% in assay [5]. Besides, the Percent Effect is 16% in assay [6]; -5.7% in the assay filed under Homo sapiens; 10.9% in [7]; 11% in assay [8]; -3.93% in [9].
As for `COCCN1CCOCC2(CCCN(Cc3ccc(C)o3)C2)C1` (centres undefined), the Percent Effect was -2.04% in [1]; 13.3% in assay [2]; 0.538% in assay [3]; -2.47% in assay [4]; 5.6% with Trypanosoma cruzi; -42.1% in [5]. The Percent Effect is 8.55% in [6]; -12.1% in the assay listed under Homo sapiens; 3.12% in assay [7]; 2.5% in [8]; -9.46% in assay [9].
Turning to `Cc1noc([C@H]2CC[C@@H]3[C@@H](CCN3S(C)(=O)=O)O2)n1`, the Percent Effect in assay [1] was -6.38%; in [2], 2.7%; in assay [3] it was 1.84%; in assay [4] it was -1.29%; with Trypanosoma cruzi, 0.977%; in [5], 3.75%. Also, the Percent Effect was 6.17% in assay [6]; -5.62% in the assay filed under Homo sapiens; 7.92% in [7]; 11% in [8]; -2.42% in assay [9].
For `Cc1nnc2n1CCN(Cc1ncc(-c3ccc(Cl)cc3)o1)C2`, the Percent Effect in assay [1] was -5%; in assay [2], -18.4%; in [3] it was 8.78%; in assay [4], 14.6%; with Trypanosoma cruzi, 3.38%; in [5] it was 2.3%. The Percent Effect in assay [6] is -0.167%; in the assay filed under Homo sapiens it was 7.71%; in assay [7] it was 5.39%; in assay [8], 7.32%; in assay [9] it was -5.79%.
In the case of `Cc1cc(CN2CCN(C(=O)NC(C)Cn3ccnc3)CC2)no1` (centres undefined), the Percent Effect in [1] was -1.68%; in assay [2] it was 5.26%; in assay [3], 3.31%; in assay [4] it was 7.81%; in the assay with Trypanosoma cruzi it was 3.38%; in assay [5], 1.53%. Besides, the Percent Effect in assay [6] was -4.18%; in the assay filed under Homo sapiens, 9.94%; in assay [7], 3.43%; in assay [8], 7.32%; in [9], -4.96%.
Regarding `O=C(c1cnc(C2CC2)s1)N1CCCC(n2cccn2)C1` (centres undefined), the Percent Effect in assay [1] was -2.59%; in [2] it was 8.11%; in assay [3], -1.44%; in [4], -0.959%; in the assay on Trypanosoma cruzi, -7.26%; in [5], -5.61%. For the same compound, the Percent Effect in [6] is 1.26%; in the assay listed under Homo sapiens, 21%; in assay [7] it was 6.4%; in assay [8] it was 11.1%; in assay [9] it was -5.53%.
`Cc1cccc(N2CCN(C(=O)CN3CCN(CCO)CC3)CC2)c1`: the Percent Effect in [1] was -7.92%; in [2] it was 8.22%; in assay [3], 2.85%; in assay [4] it was 6.75%; with Trypanosoma cruzi, 3.37%; in assay [5], 0.798%. Besides, the Percent Effect is 3.51% in [6]; 10.3% in the assay listed under Homo sapiens; 9.38% in assay [7]; 21% in [8]; -0.672% in assay [9].
In the case of `COCCOCC(=O)Nc1ccc(Br)cc1F`, the Percent Effect in assay [1] is -4.21%; in [2], 10.5%; in assay [3], -1.83%; in assay [4], 4.08%; in the assay with Trypanosoma cruzi it was 3.8%; in assay [5] it was -5.92%. Besides, the Percent Effect in assay [6] was 1.63%; in the assay listed under Homo sapiens it was 9.23%; in assay [7], 1.06%; in assay [8] it was 7.79%; in assay [9], -2.27%.
For the compound `CCCNC(=O)c1c(-n2cnnn2)sc2c1CCC2`, the Percent Effect in assay [1] is -1.2%; in assay [2], 7.89%; in [3], 4.3%; in assay [4] it was 2.22%; with Trypanosoma cruzi it was -9.45%; in [5], 3.55%. In addition, the Percent Effect in [6] is 9.3%; in the assay listed under Homo sapiens, 2.78%; in assay [7], 5.32%; in [8], 0%; in assay [9], -5.31%.
